Experimental data taken from PubChem BioAssay (EPA / NIEHS).
Activity calls are given as the source filed them. The calls were made as follows: active = hit-call score of the fitted dose curve at least 0.9, where 1 is the maximum; inactive = score below 0.9.

Columns and labels:
Settings in all cases: mRNA level, 48 h; actives raise or lower the signal
HGF (gene 3082) = assay: LTEA_HepaRG_HGF: Life Technologies and Expression Analysis (LTEA) Assay for Hepatocyte Growth Facto (HGF) using HepaRG (AID 2283505)
How it was run: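 Differentiated human HepaRG cells in serum-free induction medium were exposed in duplicate for 48 h to eight concentrations (top 100 uM, half-log steps, 0.5% DMSO). HGF mRNA was quantified by qRT-PCR, normalized to ACTB, GAPDH and POLR2A.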

[1] = read-out: Insulin Like Growth Factor 1 (IGF1), IGF1 (gene 3479); assay: LTEA_HepaRG_IGF1: Life Technologies and Expression Analysis (LTEA) Assay for Insulin Like Growth Factor 1 (IGF1) using HepaRG (AID 2283506)
How it was run: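 Cells are thawed, plated and cultured 48 h, then exposed in duplicate to chemical (highest 100 uM, half-log steps, 0.5% DMSO) for another 48 h. Total RNA is analysed by Fluidigm qRT-PCR for IGF1 expression relative to vehicle.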

[2] = read-out: Intercellular Adhesion Molecule 1 (ICAM1), ICAM1 (gene 3383); assay: LTEA_HepaRG_ICAM1: Life Technologies and Expression Analysis (LTEA) Assay for Intercellular Adhesion Molecule 1 (ICAM1) using HepaRG (AID 2283507)
How it was run: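 Differentiated HepaRG cells in serum-free induction medium were exposed in duplicate for 48 h to eight half-log concentrations up to 100 uM in 0.5% DMSO. Transcript levels were measured by qRT-PCR normalized to ACTB, GAPDH and POLR2A; bidirectional fits relative to DMSO.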

[3] = read-out: Insulin-like growth factor-binding protein 1 (IGFBP1), IGFBP1 (gene 3484); assay: LTEA_HepaRG_IGFBP1: Life Technologies and Expression Analysis (LTEA) Assay for Insulin-like growth factor-binding protein 1 (IGFBP1) using HepaRG (AID 2283508)
How it was run: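 Differentiated human HepaRG cells in serum-free induction medium were exposed in duplicate for 48 h to eight concentrations, top 100 uM with half-log dilutions, in 0.5% DMSO. Transcript levels came from qRT-PCR normalised to ACTB, GAPDH and POLR2A, fitted bidirectionally against DMSO.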

[4] = read-out: Interleukin 6 (IL6), IL6 (gene 3569); assay: LTEA_HepaRG_IL6: Life Technologies and Expression Analysis (LTEA) Assay for Interleukin 6 (IL6) using HepaRG (AID 2283509)
How it was run: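 Transcript levels, normalized to three housekeeping genes, were quantified by qRT-PCR after 48 h chemical treatment of HepaRG cells. Eight-point half-log series from 100 uM in 0.5% DMSO, duplicates. Fitted both directions against DMSO baseline.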

[5] = read-out: Interleukin 6 Receptor (IL6R), IL6R (gene 3570); assay: LTEA_HepaRG_IL6R: Life Technologies and Expression Analysis (LTEA) Assay for Interleukin 6 Receptor (IL6R) using HepaRG (AID 2283510)
How it was run: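 Cells were thawed, plated and cultured 48 h, then medium was changed to serum-free induction medium. Chemicals were added in duplicate (100 uM top, half-log steps, 0.5% DMSO) for 48 h. Lysates were analyzed by qRT-PCR for IL6R expression.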

[6] = read-out: Potassium channel subfamily K member 1 (KCNK1), KCNK1 (gene 3775); assay: LTEA_HepaRG_KCNK1: Life Technologies and Expression Analysis (LTEA) Assay for Potassium channel subfamily K member 1 (KCNK1) using HepaRG (AID 2283511)
How it was run: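 KCNK1 transcript measured by TaqMan qRT-PCR against three housekeeping genes, after HepaRG cells were treated 48 h with eight half-log concentrations (top 100 uM, 0.5% DMSO). Curves fitted bidirectionally relative to vehicle.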

[7] = read-out: Keratin 19 (KRT19), KRT19 (gene 3880); assay: LTEA_HepaRG_KRT19: Life Technologies and Expression Analysis (LTEA) Assay for Keratin 19 (KRT19) using HepaRG (AID 2283512)
How it was run: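 Differentiated human HepaRG cells, plated 48 h, were exposed in duplicate for 48 h in serum-free induction medium to eight half-log concentrations up to 100 uM in 0.5% DMSO. KRT19 mRNA was quantified by qRT-PCR, normalized to ACTB, GAPDH and POLR2A, and fitted bidirectionally versus DMSO.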

[8] = read-out: JUN Transcription Factor, JUN (gene 3725); assay: LTEA_HepaRG_JUN: Life Technologies and Expression Analysis (LTEA) Assay for JUN Transcription Factor using HepaRG (AID 2283513)
How it was run: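 Read-out is JUN transcript level by TaqMan qRT-PCR, normalized to ACTB, GAPDH and POLR2A, after 48 h chemical treatment of HepaRG cells. Concentration-response spanned eight half-log points up to 100 uM in 0.5% DMSO.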

[9] = read-out: Lipase C (LIPC), LIPC (gene 3990); assay: LTEA_HepaRG_LIPC: Life Technologies and Expression Analysis (LTEA) Assay for Lipase C (LIPC) using HepaRG (AID 2283514)
How it was run: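 LIPC expression was quantified by qRT-PCR against three housekeeping genes (ACTB, GAPDH, POLR2A). Differentiated human HepaRG cells received eight half-log doses (top 100 uM, 0.5% DMSO) in duplicate for 48 h; fitting bidirectional relative to DMSO.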

[10] = read-out: Lipoprotein lipase (LPL), LPL (gene 4023); assay: LTEA_HepaRG_LPL: Life Technologies and Expression Analysis (LTEA) Assay for Lipoprotein lipase (LPL) using HepaRG (AID 2283515)
How it was run: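 LPL transcript levels quantified by TaqMan qRT-PCR against three housekeeping genes after 48 h chemical treatment of HepaRG cells. Eight-point half-log series from 100 uM in 0.5% DMSO, tested in duplicate; bidirectional fitting versus vehicle.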

[11] = read-out: MicroRNA 122 (MIR122), gene 406906; assay: LTEA_HepaRG_MIR122: Life Technologies and Expression Analysis (LTEA) Assay for MicroRNA 122 (MIR122) using HepaRG (AID 2283516); also: the transcript read is the microRNA miR-122
How it was run: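 Human liver HepaRG cultures receive test chemicals for 48 h at eight half-log concentrations from 100 uM. Expression is quantified by qRT-PCR with ACTB/GAPDH/POLR2A normalization and fitted bidirectionally against 0.5% DMSO.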

[12] = read-out: matrix metalloproteinase-10 (MMP10), MMP10 (gene 4319); assay: LTEA_HepaRG_MMP10: Life Technologies and Expression Analysis (LTEA) Assay for matrix metalloproteinase-10 (MMP10) using HepaRG (AID 2283517)
How it was run: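 Expression measured by TaqMan qRT-PCR with ACTB/GAPDH/POLR2A normalisation after 48 h chemical exposure of HepaRG cells. Eight half-log concentrations, top 100 uM, 0.5% DMSO vehicle, duplicates; gain or loss fitted against vehicle.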

MYC, MYC (gene 4609) = assay: LTEA_HepaRG_MYC: Life Technologies and Expression Analysis (LTEA) Assay for MYC using HepaRG (AID 2283518)
How it was run: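 Differentiated human HepaRG cells, plated 48 h then switched to serum-free induction medium, were exposed in duplicate for 48 h to 8-point half-log series up to 100 uM in 0.5% DMSO. MYC mRNA measured by qRT-PCR, normalized to ACTB/GAPDH/POLR2A.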

[13] = read-out: matrix metalloproteinase-3 (MMP3), MMP3 (gene 4314); assay: LTEA_HepaRG_MMP3: Life Technologies and Expression Analysis (LTEA) Assay for matrix metalloproteinase-3 (MMP3) using HepaRG (AID 2283519)
How it was run: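 Fluidigm-based TaqMan qRT-PCR, normalized to ACTB, GAPDH and POLR2A and fitted bidirectionally versus 0.5% DMSO, measured transcript levels. Treatment: duplicate 48 h exposures of HepaRG cells, ~100,000/well, to eight half-log concentrations topping at 100 uM.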

[14] = read-out: Paternally Expressed 10 (PEG10), PEG10 (gene 23089); assay: LTEA_HepaRG_PEG10: Life Technologies and Expression Analysis (LTEA) Assay for Paternally Expressed 10 (PEG10) using HepaRG (AID 2283520)
How it was run: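 Human HepaRG cultures are dosed for 48 h across an eight-point half-log series starting at 100 uM, with 0.5% DMSO as vehicle and baseline. Gain or loss of PEG10 transcript is measured by qRT-PCR and fitted in both directions.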

[15] = read-out: Nuclear factor NF-kappa-B p105 subunit (Homo sapiens) (UniProt P19838); assay: LTEA_HepaRG_NFKB1: Life Technologies and Expression Analysis (LTEA) Assay for Nuclear Factor Kappa B Subunit 1 (NFKB1) using HepaRG (AID 2283521);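 also: TaqMan qRT-PCR transcript normalised to ACTB GAPDH and POLR2A housekeeping genes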
How it was run: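 Differentiated human HepaRG cells were exposed for 48 h in serum-free induction medium to eight concentrations (top 100 uM, half-log steps, 0.5% DMSO), in duplicate. NFKB1 mRNA was measured by TaqMan qRT-PCR, normalized to ACTB/GAPDH/POLR2A, and fitted bidirectionally against DMSO.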

[16] = read-out: Protein phosphatase 2A (PPP2R4), PTPA (gene 5524); assay: LTEA_HepaRG_PPP2R4: Life Technologies and Expression Analysis (LTEA) Assay for Protein phosphatase 2A (PPP2R4) using HepaRG (AID 2283522)
How it was run: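 Cells were plated, cultured 48 h, switched to serum-free induction medium, then dosed for 48 h (8 points, max 100 uM, 0.5% DMSO). RNA was isolated and PPP2R4 expression measured by TaqMan qRT-PCR.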

[17] = read-out: Phosphatase and tensin (PTEN), PTEN (gene 5728); assay: LTEA_HepaRG_PTEN: Life Technologies and Expression Analysis (LTEA) Assay for Phosphatase and tensin (PTEN) using HepaRG (AID 2283523)
How it was run: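 Read-out: TaqMan qRT-PCR of PTEN transcript, normalized to three housekeeping genes, fitted in both directions against 0.5% DMSO. Differentiated human HepaRG cultures received chemicals for 48 h, eight-point half-log series topping at 100 uM.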

[18] = read-out: solute carrier (SLC22A1), SLC22A1 (gene 6580); assay: LTEA_HepaRG_SLC22A1: Life Technologies and Expression Analysis (LTEA) Assay for solute carrier (SLC22A1) using HepaRG (AID 2283524)
How it was run: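 Transcript level of SLC22A1 quantified by qRT-PCR (normalized to three housekeeping genes) after 48 h chemical exposure of HepaRG cells, eight concentrations up to 100 µM, half-log steps, 0.5% DMSO vehicle. Gain or loss relative to DMSO fitted bidirectionally.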

Measured: outcome

Sequence of Nuclear factor NF-kappa-B p105 subunit (Homo sapiens) (P19838 whole entry, looked up): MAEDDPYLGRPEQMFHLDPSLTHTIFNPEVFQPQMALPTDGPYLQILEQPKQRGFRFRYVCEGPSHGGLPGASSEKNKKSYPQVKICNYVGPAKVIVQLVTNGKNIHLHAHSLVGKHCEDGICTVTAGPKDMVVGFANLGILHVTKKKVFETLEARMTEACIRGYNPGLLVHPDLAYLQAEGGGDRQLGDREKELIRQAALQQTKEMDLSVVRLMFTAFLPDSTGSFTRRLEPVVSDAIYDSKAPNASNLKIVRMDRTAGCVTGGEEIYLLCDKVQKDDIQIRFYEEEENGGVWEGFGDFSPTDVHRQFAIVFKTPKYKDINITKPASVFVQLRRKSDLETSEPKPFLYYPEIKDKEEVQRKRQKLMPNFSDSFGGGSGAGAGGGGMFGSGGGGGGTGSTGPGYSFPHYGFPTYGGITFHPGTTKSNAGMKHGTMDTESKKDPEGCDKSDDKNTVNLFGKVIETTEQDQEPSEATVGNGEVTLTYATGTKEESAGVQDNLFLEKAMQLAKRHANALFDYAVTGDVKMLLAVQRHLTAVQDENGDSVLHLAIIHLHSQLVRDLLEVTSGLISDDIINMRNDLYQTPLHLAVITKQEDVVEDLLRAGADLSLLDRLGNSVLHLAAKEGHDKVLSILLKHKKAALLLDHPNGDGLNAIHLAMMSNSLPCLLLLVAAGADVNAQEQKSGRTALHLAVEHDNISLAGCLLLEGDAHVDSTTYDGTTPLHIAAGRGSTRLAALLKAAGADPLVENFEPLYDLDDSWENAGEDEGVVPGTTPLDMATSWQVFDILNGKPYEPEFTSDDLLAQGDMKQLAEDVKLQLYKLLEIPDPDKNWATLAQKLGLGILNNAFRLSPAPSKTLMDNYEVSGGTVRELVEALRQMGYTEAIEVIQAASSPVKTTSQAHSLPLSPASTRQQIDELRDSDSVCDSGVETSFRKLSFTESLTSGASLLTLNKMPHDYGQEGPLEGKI

Nc1ccc(C(=O)O)cc1
inactive: all assays above

C1CNCCN1
inactive: all assays above

Cc1ccc([N+](=O)[O-])cc1N
not listed: [8] | [15]
inactive: all other assays above
